The OligoGym collection

biological target: MFNG; assay: pooled miR-30 sensor sort-seq; sequence = guide strand; conditions: shRNA
Further: reference of the scale not given here.

Sequence | sensor-assay potency score (higher = more potent)
TTGTCATCGTCCACATGGCAGA | -1.57
TCTTGCAGGACAGAGCTGGGTG | -0.336
TCGAACTCAGCAGCCATCTTGC | -1.05
AACTGTACCAGCCTCGTGCGGT | -0.733

biological target: MFRP; assay: as above; conditions: shRNA

Sequence | sensor-assay potency score (higher = more potent)
TGGAACTGTAGTTCTATGCTGT | -0.0204
TGTAGTTCTATGCTGTGTCCGG | -0.086
TTGTCATCGCTGCCATCGGTGC | -1.66
TGGTGTTGTAGCTCAGACCGAG | -0.523
TTGCAGAACTCGGTCTTGCTCG | -0.303
TGTCCTAAACAGCACAGCCAGC | -1.58
TATGCTGAGGGCTTCGATCTTG | -0.113
TACTGCTGCAGGTAGCTGGGAG | -0.172
TGAAGTTGTGGAACTGTAGTTC | 0.0577
TTGGTGAGGGTACTGCTGCAGG | -0.958
TCAAACTTGCACTCGTCCTGAG | 0.173
TAGTTCTATGCTGTGTCCGGCA | -0.362

biological target: MIA; assay: as above; conditions: shRNA

Sequence | sensor-assay potency score (higher = more potent)
TAGTAATCTCCCTGAACGCTGC | -0.496
TTTGCCAGGTTTCAGGGTCTGG | -1.17
TTTGTCTGTCTTCACATCGACT | -0.999
TGGTCCTCTCGGACAATGCTAC | -1.39
TCTCGGACAATGCTACTGGGGA | -1.23
TTCAGGGTCTGGTCCTCTCGGA | -0.169
TGGTCCGCACACAGCTTCCGGT | -1.49
ATTTGTCTGTCTTCACATCGAC | -0.34
TGAATGGTCAGGAATCGGCAGT | -0.833
TTGGGCATAGGACCACCCCTGA | -1.13
TCAGGGTCTGGTCCTCTCGGAC | -1.41
TGTCTGTCTTCACATCGACTTT | -1.3

biological target: MIB1; assay: as above; conditions: shRNA

Sequence | sensor-assay potency score (higher = more potent)
TTTAGATAGTAAAACACGCATT | -0.883
TTCCTTATGACACTTTGCCAGT | -1
TTTAGCAACATCTCCATTGGCA | 0.277
ATTGACATTGGTATTATCCTTG | 0.229
TTTACATCCACATCTGGTCTTT | 0.23
TAGAAGTTTAATTCGTTCCAGG | 0.00519
TTCAACTACTGCTCGACACTGC | 0.708
TTAACTCATCAGAACTTCCAAC | -0.501
TATGCTGTCGTTCAACAGCAAG | -1.72
TTGACCACTGACTTTTTCCTTA | 0.24
ATTGGTATTATCCTTGTCCTTT | -0.409
TTAAAGTCTCAAACATTCCATC | -0.848
